Screening results from PubChem BioAssay.
BAZ2B inh = qHTS Assay for Inhibitors of BAZ2B. AID 504333, 2011. 360,000 compounds, 4.4% hits. AlphaScreen BAZ2B-H3K14Ac peptide displacement. Potency, µM (highest dose often 114 µM), for inactives: top-dose activity change, negative = inhibition, hits mostly inhibitors. Bromodomain adjacent to zinc finger domain protein 2B (Homo sapiens), Q9UIF8; note: % is set by controls: 0 for no effect and ±100 for the full control effect; nearly all actives have a fitted effect of over 60% in size
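Multi-concentration screen (max 110 uM) measuring displacement of acetylated histone H3 peptide from BAZ2B by AlphaScreen, using 50 nM protein, 50 nM peptide and 10 ug/mL streptavidin donor plus Ni-chelate acceptor beads.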
G9a block = qHTS Assay for Inhibitors of Histone Lysine Methyltransferase G9a; AID 504332, 2011; 350,000 compounds, 8.8% hits; Potency, µM (titrated, usually from 102 µM), for inactives: at the top dose activity, negative = inhibition, most hits filed as inhibitors; G9a H3K9 monomethylation, AlphaScreen, 2 h; Histone-lysine N-methyltransferase EHMT2 (Homo sapiens), Q96KQ7; note: % is set by controls: 0 for no effect and ±100 for the full control effect; nearly all actives have a fitted effect of over 75% in size
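Quantitative HTS format: methyltransferase activity on a biotin-tagged H3K9 peptide is measured by AlphaScreen, using a rabbit anti-monomethyl-H3K9 antibody with streptavidin donor and anti-IgG acceptor beads. Final levels are 20 nM enzyme, 500 nM peptide, 20 uM SAM; 2 h RT.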
JMJD2A Tudor = qHTS Assay for Inhibitors of JMJD2A-Tudor Domain; 390,000 compounds, 4.4% hits; Potency, µM (top dose mostly 114 µM), for inactives: at the highest dose activity change, negative = inhibition, actives largely listed as inhibitors; AlphaScreen JMJD2A-Tudor / H3K4me3 peptide binding; Lysine-specific demethylase 4A (Homo sapiens), O75164; AID 504339, 2011; note: % is set by controls: 0 for no effect and ±100 for the full control effect; nearly all actives have a fitted effect of over 50% in size
PLK1 PBD inh = qHTS for Inhibitors of PLK1-PDB (polo-like kinase 1 - polo-box domain): Primary Screen; Plk1 PBD binding of FITC phosphopeptide, fluorescence polarization; Potency, µM, for inactives: max response, negative = inhibition, actives largely listed as inhibitors; 360,000 compounds, 2.8% hits; note: series mostly up to about 57 µM; % is set by controls: 0 for no effect and ±100 for the full control effect; nearly all actives have a fitted effect of over 65% in size
Target sequence (P53350 whole entry, looked up, the tested form may be a part): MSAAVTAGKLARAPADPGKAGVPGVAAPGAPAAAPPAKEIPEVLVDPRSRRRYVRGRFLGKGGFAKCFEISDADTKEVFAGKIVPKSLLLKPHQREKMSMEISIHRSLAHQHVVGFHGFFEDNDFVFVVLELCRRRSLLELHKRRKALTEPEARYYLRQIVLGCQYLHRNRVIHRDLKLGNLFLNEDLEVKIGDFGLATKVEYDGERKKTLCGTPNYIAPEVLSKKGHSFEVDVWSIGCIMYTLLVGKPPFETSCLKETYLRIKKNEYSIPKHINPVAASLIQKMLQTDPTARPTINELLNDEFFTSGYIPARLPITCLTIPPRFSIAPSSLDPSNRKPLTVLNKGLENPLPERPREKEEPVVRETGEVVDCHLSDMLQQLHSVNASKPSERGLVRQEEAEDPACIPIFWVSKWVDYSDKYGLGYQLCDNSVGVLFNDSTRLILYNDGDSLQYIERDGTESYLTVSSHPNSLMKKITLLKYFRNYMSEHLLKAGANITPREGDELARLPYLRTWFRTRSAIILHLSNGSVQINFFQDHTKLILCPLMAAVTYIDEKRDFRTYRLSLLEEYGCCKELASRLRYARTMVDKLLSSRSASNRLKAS
HP1b chromo inh = HTS for Inhibitors of HP1-beta Chromodomain Interactions with Methylated Histone Tails | Chromobox protein homolog 1 (Homo sapiens), P83916 | AlphaScreen HP1-beta / biotin-H3K9me3 peptide binding | Potency, µM (titrated, usually from 114 µM), inactives show at the top dose activity change, negative = inhibition, most hits filed as inhibitors | 390,000 compounds, 0.56% hits; note: nearly all actives have a fitted effect of over 70% in size
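AlphaScreen: HP1-beta (50 nM) preformed 30 min with biotin-H3(1-18)K9me3 peptide (50 nM) in PBS pH 7.4, 0.01% Tween-20. Compound added for 30 min at RT, then streptavidin donor/nickel chelate acceptor beads (10 ug/mL) for 30 min.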
Sfp PPTase inh = qHTS Assay for Inhibitors of Bacillus subtilis Sfp phosphopantetheinyl transferase (PPTase) | Biochemical Sfp PPTase activity, qHTS | 4'-phosphopantetheinyl transferase ffp (Bacillus subtilis), Q9F4F7 | AID 1490, 2009 | 310,000 compounds, 3.5% hits | Potency, µM, for the others: largest response in the series, negative = inhibition, most hits filed as inhibitors;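 note: the enzyme is Sfp with the accession as filed and its product quenches rhodamine fluorescence; 0% = enzyme reaction without inhibitor and -100% = no enzyme wells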
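Sfp 15 nM + cpd, 15 min RT; start w/ rhodamine-CoA 5 uM, BHQ-2-YbbR 12.5 uM (final); 50 mM Hepes pH 7.6, 10 mM MgCl2, 0.01% NP-40, 0.01% BSA; read 525/598 nm at 0 and 30 min.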
The depositor's hits bear a star; ? = inconclusive; . = no result shown; [ ] = dose if it differs, or a comment. In the library only some 12% were active in any assay of this set; here they are far more common. Calls come from the whole dose curve; as a rule, active = well fitted curve in the direction sought with a large enough effect; inconclusive = small, poorly fitted or top-dose-only effect, or another doubt; inactive = no such curve, though single readings can be large; an effect the other way counts as inactive or inconclusive. Potency is the fitted concentration of half-maximal effect.

SMILES	BAZ2B inh	G9a block	JMJD2A Tudor	PLK1 PBD inh	HP1b chromo inh	Sfp PPTase inh
COc1ccc(OC)c(CCNC(=O)CCc2nnc3ccc(N4CCCCC4)nn23)c1	-35%	-16%	-15%	2%	17%	8%
CN1CCN(/N=C/c2nc(-c3ccccc3Cl)n3ccccc23)CC1	-9%	28µM*	-31%	-6%	-11%	14%
O=C(CCCn1cc([N+](=O)[O-])cn1)N1CCCCC1	-4%	27%[12.7 µM]	1%	-1%	35%	20%
CN1CCN(C(c2ccc(F)cc2)c2nnnn2Cc2cccs2)CC1 (centres undefined)	?	?	-28%	-11%	41%	-11%
CC(c1ccccc1)N1CCC(CNC(=S)Nc2cccc(Cl)c2)C1 (centres undefined)	-13%	-51%	-26%	-7%	19%	4%
CCOC(=O)c1ccccc1NC(=O)CSc1nc2ncccc2[nH]1	2%	1%[59 µM]	-3%	.	40%	.
O=C1CCc2cc(S(=O)(=O)Nc3cccc(Cl)c3)ccc2N1	.	.	-11%	.	.	.
CSc1ccccc1NC(=O)c1noc(C)c1[N+](=O)[O-]	-17%	35µM*	-23%	?	5%	45µM*
COc1ccc(C2(C(=O)c3ccccc3)C(=O)c3ccccc3C2=O)cc1	22µM*	.	35µM*	12µM*	?	45µM*
COc1ccc(N=C(N)SCc2ccccn2)cc1	?	16µM*	50µM*	-12%	?	?
CCN1C(=O)[C@H]2[C@H]3[C@H](O)[C@H](O)C/C(=N/O[C@@H]4O[C@H](COC(C)=O)[C@@H](OC(C)=O)[C@H](OC(C)=O)[C@H]4OC(C)=O)[C@@H]3CC[C@@H]2C1=O	.	.	.	.	.	2%
CCN(CC)S(=O)(=O)c1ccc(NC2CCCc3ccccc32)nc1 (centres undefined)	-4%	?	-9%	-5%	69%	5%
COc1cc(C(=O)Nc2cccc(S(=O)(=O)N3CCCC3)c2)cc(OC)c1C	-38%	32µM*	-29%	8%	6%	-17%
Clc1ccc(N=NN2CCOCC2)cc1	7%	50µM*	2%	-8%	26%	14%
Cc1ccc(S(=O)(=O)c2nc(-c3ccccc3)oc2SCC(=O)NCC2CCCO2)cc1 (centres undefined)	-3%	45µM*	-31%	-18%	-2%	-4%
Cc1cc(C)c2c(-n3cccc3)c(C(=O)NCCCN3CCCCC3)sc2n1	-11%	-36%[59 µM]	-15%	.	24%	.
Cc1cccc(CN2CCN(C(c3ccccc3)c3ccc(Cl)cc3)CC2)c1 (centres undefined)	50µM*	?	79µM*	?	60%	-2%
CCc1c(C)sc(NC(=O)c2cc(-c3ccc(O)cc3)on2)c1C#N	8%	45µM*	-6%	19µM*	14%	-3%
Cc1ccc2c(CC(=O)NCc3ccc4c(c3)OCO4)coc2c1	0%	2%[12.7 µM]	0%	-4%	29%	21%
COc1cc(NS(=O)(=O)c2ccc(NC(=O)/C(=C\c3ccccc3OC)NC(=O)c3ccccc3)cc2)nc(OC)n1	-3%	20µM*	-30%	-12%	27%	10%
CCCCC(c1nnnn1C1CCCC1)N1CCN(C2CCCC2)CC1 (centres undefined)	-37%	-9%[59 µM]	-14%	-2%	43%	5%
COc1ccc2c(CNCc3ccccc3OC)c(C(=O)O)n(Cc3ccc(F)cc3Cl)c2c1	-13%	0%[59 µM]	-29%	.	14%	.
COc1ccc(C2C(C(C)=O)=C(O)C(=O)N2CCN(C)C)cc1OC (centres undefined)	-11%	50µM*	.	.	.	13%
